The values below come from PubChem BioAssay AID431 (Sanford-Burnham Center for Chemical Genomics, 2006).

Among all 63,000 compounds or so, about 1,100 (1.7%) were called active.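 How the source made its calls: active means compounds whose percent cytotoxicity in the single-dose primary screen, scaled between solvent and toxic-drug controls, exceeds 50; inactive means the rest.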 Only a selection was taken, and actives are over-represented in it overall. Measured potencies and affinities stand elsewhere.

A short description of this assay: cytotoxicity in KRAS-transformed pancreatic duct cells, primary screen, cell-based, fluorescence, HTS (AID 431).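 Further: 0% = DMSO solvent wells and 100% = doxorubicin-treated wells.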 As to conditions: HPDE-C7K KRASV12 cells, Alamar Blue viability, 48 h; at 10 µM; hits give high values.
On to `CCCCN(CC)S(=O)(=O)N1CCC(C(=O)NCc2ccc(F)cc2)CC1`, for which the cytotoxicity was -8.2% (inactive).
Turning to `Cn1c(NCCO)nc2c(c1=O)C1(CCCCC1)Cc1ccccc1-2`, the cytotoxicity was 10.5% (inactive).
The result for `Cc1nc2cc(-c3cccc(F)c3)nn2c(C)c1CCC(=O)N1CCN(c2ccccn2)CC1` reads -4.7% (inactive); that for `O=C(CSc1nnc(Cc2ccccc2)o1)N1CCc2ccccc21`, -9.6% (inactive); that for `CCc1nc(SCc2ccccn2)c2c(=O)n(C)c(=O)n(C)c2n1`, -2.5% (inactive).
To `C#CCOC(=O)CCC(=O)Nc1cc(OC)nc(OC)n1` belongs -8% (inactive).
Regarding `CCOC(=O)c1sc(NC(=O)c2ccc(CC)s2)nc1C`, the cytotoxicity is 4.6% (inactive).
As for `Cc1ccc(-c2cc(C(=O)N3CCOCC3)c3ccccc3n2)cc1`, the cytotoxicity is 1.8% (inactive).
Consider `COc1cc(C2N(c3ccccc3)CCN2c2ccccc2)ccc1OC(C)=O`, for which the cytotoxicity was -13.9% (inactive).
For the molecule `COc1cc(NC(=O)CCCC(=O)OCC(F)(F)C(F)F)nc(OC)n1`, the cytotoxicity is -2.6% (inactive).
The result for `CCCCn1c(SCc2ncc(-c3ccccc3)o2)nc2cc(S(N)(=O)=O)ccc21` reads 53.1% (active).
In the case of `O=C(Nc1c(C(=O)N2CCCCC2)cnn1-c1ccccc1)c1ccco1`, the cytotoxicity is -3.5% (inactive).
In the case of `COc1ccccc1OCC(O)Cn1c(Br)nc2c1c(=O)[nH]c(=O)n2C` (stereo unspecified), the cytotoxicity was -3.5% (inactive).
Consider `Cc1cc(S(=O)(=O)NCCN2CCOCC2)c(C)s1`, for which the cytotoxicity was 1.5% (inactive).
In the case of `Oc1ccccc1-c1cc(-c2ccccc2Cl)[nH]n1`, the cytotoxicity is 15.9% (inactive).
`Cc1ccc(S(=O)(=O)n2nc(OC(=O)c3c(-c4ccccc4Cl)noc3C)cc2N)cc1`: the cytotoxicity was 73% (active).
For `COc1ccc2nc(NC(=O)c3cnccn3)sc2c1`, the cytotoxicity was 4.7% (inactive).
Consider `O=C1C(C=NCCCn2ccnc2)=C(O)c2ccccc21`, for which the cytotoxicity is 1% (inactive).
In the case of `COCCCNC(=O)c1c(N)n(/N=C/c2cccnc2)c2nc3ccccc3nc12`, the cytotoxicity was 22.5% (inactive).
Consider `COc1ccc(S(=O)(=O)n2nc(OC(=O)c3c(-c4ccccc4Cl)noc3C)cc2N)cc1`, for which the cytotoxicity is 51.1% (active).
As to `COc1ccccc1NC(=O)N(Cc1ccco1)Cc1cc2c(C)ccc(C)c2[nH]c1=O`, the cytotoxicity was 33.2% (inactive).
With `COc1cccc(C(=O)Nc2ccc(NC(=O)C(C)(C)C)cn2)c1`, the cytotoxicity is 19.5% (inactive).
On to `CCCCOc1ccc(-c2nnn(CC(=O)NCc3ccco3)n2)cc1`, for which the cytotoxicity is 50.9% (active).
Regarding `O=C(CSc1n[nH]c(-c2ccncc2)n1)NC1CCS(=O)(=O)C1` (stereo unspecified), the cytotoxicity is -7.5% (inactive).
Turning to `CCOC(=O)c1cc2c(ccn2C)n1CC(=O)N1CCN(c2ccc(F)cc2)CC1`, the cytotoxicity was -18.9% (inactive).
Consider `O=C(Nc1cnn(Cc2ccc(F)cc2)c1)c1cc2nc(-c3ccco3)cc(C(F)(F)F)n2n1`, for which the cytotoxicity was 48.5% (inactive).
Take `COc1ccc(S(=O)(=O)N(CC(=O)O)Cc2ccccc2)cc1OC`: the cytotoxicity is 1.8% (inactive).
`C=CCn1c(=O)c(C#N)cc2c(=O)n3ccccc3nc21`: the cytotoxicity was 4.5% (inactive).
Take `O=C(c1cccs1)N1CCOCC1`: the cytotoxicity is -26.6% (inactive).
Turning to `CCOc1cc(N2CCOCC2)c(OCC)cc1NC(=O)CN1CCc2ccccc2C1`, the cytotoxicity is 9.3% (inactive).
The result for `Cn1nnnc1SCC(=O)N1CCN(c2cccc(Cl)c2)CC1` reads 14.5% (inactive).
With `Cc1csc2ncc(C(=O)NCc3ccccn3)c(=O)n12`, the cytotoxicity is -11.8% (inactive).
Turning to `CNC(=O)C1CCC(=O)N1Cc1ccc(C)cc1` (stereo unspecified), the cytotoxicity was -0.7% (inactive).
Turning to `O=C(NCCCN1CCCCCC1)c1ccc2c(c1)NC(=O)C(N1CCOCC1)S2` (stereo unspecified), the cytotoxicity was -17.2% (inactive).
To `COC(=O)c1ccc(Oc2cc(C)nc(NCc3ccccc3)n2)cc1` belongs 1.6% (inactive); to `OC(COCc1cccs1)CN1CCN(c2ccccn2)CC1` (stereo unspecified), 2.8% (inactive); to `CC1(C)CC(=O)C2=C(C1)OC(N)=C(C#N)C2c1cccc(OC(=O)c2ccco2)c1` (stereo unspecified), -2.4% (inactive).
On to `O=C(NCc1ccncc1)c1c(F)c(F)c(F)c(F)c1F`, for which the cytotoxicity is -8.2% (inactive).
On to `CCOC(=O)c1sc2nc(-c3ccco3)c3c(c2c1N)CC(C)(C)OC3`, for which the cytotoxicity was 57.4% (active).
On to `CCC(=O)c1ccccc1OCCCN1C(=O)NC(C)(C)C1=O`, for which the cytotoxicity is 21% (inactive).
For `CC1Cc2ccccc2N1C(=O)c1cc2c(=O)n3ccccc3nc2n1C` (stereo unspecified), the cytotoxicity is 3.6% (inactive).
Turning to `CCn1c(=O)cc(OCC(=O)Nc2cc(C)ccn2)c2ccccc21`, the cytotoxicity was -3.3% (inactive).
Turning to `COc1cc(OC)cc(C(=O)Nc2ccc(-c3nc4ccccc4o3)cc2)c1`, the cytotoxicity is 73.9% (active).
As to `CCCN(CCC)S(=O)(=O)c1ccc(C(=O)Nc2nnc(-c3cc(OC)cc(OC)c3)o2)cc1`, the cytotoxicity was 52.7% (active).
As for `O=C(CCCSc1nc2ccccc2s1)NCc1ccco1`, the cytotoxicity was 5.8% (inactive).
The result for `CC1CCCCN1S(=O)(=O)c1ccc(NC(=O)c2cccc(-n3cnnn3)c2)cc1` (stereo unspecified) reads 20.3% (inactive).
For the molecule `CCOc1ccc(NS(=O)(=O)c2ccc(NS(C)(=O)=O)cc2)cc1`, the cytotoxicity is -17% (inactive).
`CCOc1ccc(OCC)c(NC(=O)CSc2nc3ccccc3c(=O)n2C)c1`: the cytotoxicity was 16.7% (inactive).
Consider `c1ccc(Cn2nnc3c(N4CCCCCC4)ncnc32)cc1`, for which the cytotoxicity is -2.6% (inactive).
Take `c1ccc(C(CN2CCOCC2)c2ccccc2)cc1`: the cytotoxicity is -15.2% (inactive).
For the molecule `O=C(Nc1ccc2snnc2c1)N1CCN(c2ccccc2)CC1`, the cytotoxicity is -17.1% (inactive).
Regarding `OC1CCN(Cc2cccc(Oc3ccccc3)c2)CC1`, the cytotoxicity was 20.9% (inactive).
With `Oc1ccccc1Nc1nc(NCC2CCCO2)c2ccccc2n1` (stereo unspecified), the cytotoxicity was 12.1% (inactive).
For the molecule `O=C(OCC(=O)N1CCN(C(=O)c2ccco2)CC1)c1cc(=O)c2ccccc2o1`, the cytotoxicity is -1.9% (inactive).
With `CCC(C)NC(=O)CN(c1ccc2c(c1)OCO2)S(=O)(=O)c1c(C)n[nH]c1C` (stereo unspecified), the cytotoxicity is 3.1% (inactive).
With `Clc1ccc(-c2noc(CN3CCCC3)n2)cc1`, the cytotoxicity is -4.3% (inactive).
With `CC1CCCCN1S(=O)(=O)c1ccc(C(=O)Nc2nnc(-c3ccccc3Cl)o2)cc1` (stereo unspecified), the cytotoxicity is 56.7% (active).
As to `O=C(CNCCC1=CCCCC1)Nc1ccccc1N1CCCCC1`, the cytotoxicity was 74.2% (active).
To `CC1=C(C(=O)Nc2ccccc2)C(c2ccco2)C(C#N)=C(SCC(=O)OC(C)C)N1` (stereo unspecified) belongs 49.2% (inactive); to `CC(=O)c1cccc(NC(=O)c2cc(C(C)C)on2)c1`, -17.2% (inactive).
In the case of `Cc1ccc(SC/C(O)=C(\C#N)c2nc3ccccc3n2C)cc1`, the cytotoxicity was 20.5% (inactive).
With `CCOc1ccccc1NC(=O)Cn1nnc(C(=O)NCc2ccco2)c1N`, the cytotoxicity is 55.3% (active).
On to `COc1ccc(OC)c(C(O)c2coc3ccc(O)c(CN4CCOCC4)c23)c1` (stereo unspecified), for which the cytotoxicity was 5.9% (inactive).
To `O=C(NC1CCCC1)c1sc(=S)n2c1[nH]c(=O)c1ccccc12` belongs 68.9% (active); to `COc1ccc(-c2csc3ncnc(NCCN4CCOCC4)c23)cc1`, 25.8% (inactive).
As to `Cc1cc(-c2csc(N)n2)c(C)n1CCc1ccccc1`, the cytotoxicity was 99.3% (active).
As for `CCCCC(=O)Nc1nc(C)c(C(C)=O)s1`, the cytotoxicity is -0.2% (inactive).
Turning to `O=C(NCC1(N2CCOCC2)CCCCC1)c1ccc(Cl)c(S(=O)(=O)NCc2ccco2)c1`, the cytotoxicity was -5.8% (inactive).
Regarding `CCOC(=O)Cn1nnnc1C(CC)N(Cc1cccs1)Cc1cc2cc(C)ccc2[nH]c1=O` (stereo unspecified), the cytotoxicity is -3.3% (inactive).
The result for `CCOC(=O)CSC1=C(C#N)C(c2ccccc2C)C2=C(CCCC2=O)N1` (stereo unspecified) reads 0.9% (inactive).
As to `CCc1ccc(CCC(=O)Nc2sc3c(c2C#N)CCCC3)o1`, the cytotoxicity was 73.8% (active).
On to `CSc1nnc2n(CCc3ccccc3)c(=O)c3c4c(sc3n12)CCCC4`, for which the cytotoxicity is 15.3% (inactive).
To `CCOC(=O)CCCSc1nc2sc(C)c(C)c2c(=O)[nH]1` belongs 9.4% (inactive).
As to `COc1ccc(OC)c(NC(=O)c2cnc3ccccn3c2=O)c1`, the cytotoxicity is 12.6% (inactive).
Take `COc1ccc(NC(=O)Cn2nnc(-c3ccccc3NC(=O)c3cccs3)n2)cc1`: the cytotoxicity is 9.5% (inactive).
The result for `COc1cc(C2CC(=O)C=C(O)C2)cc(OC)c1OC` (stereo unspecified) reads -10% (inactive); that for `O=C(O)c1c(-c2ccccc2)c2oc3ccccc3c2[nH]c1=O`, 81.6% (active); that for `Cc1cccc(N2CCN(C(=O)c3ccncc3)CC2C)c1` (stereo unspecified), 7.3% (inactive).
To `O=C(CSc1nnc(NCc2ccccc2)s1)c1ccco1` belongs -6.2% (inactive); to `COc1ccc(-n2nnnc2SCC(=O)c2cccc(OC)c2)cc1`, 25.7% (inactive).
With `Cc1nc(C)c(C(=O)NCc2ccc(Cl)cc2)o1`, the cytotoxicity was -5.4% (inactive).
In the case of `COc1ccc(Cl)cc1NC(=O)CN1CCC(n2nnc3cc(F)ccc32)CC1`, the cytotoxicity is 5.7% (inactive).
As to `Cc1c(C(=O)N2CCCCC2)sc(NC(=O)C2CC2)c1C#N`, the cytotoxicity was 2.5% (inactive).
With `CCCC1COC(Cn2cncn2)(c2ccc(C)cc2)O1` (stereo unspecified), the cytotoxicity is -8.6% (inactive).
The result for `CC(=O)N1CCN(c2ccc(Nc3nc(C)nc4c3oc3ccccc34)cc2)CC1` reads -3.4% (inactive); that for `Cc1c(C(=O)OC(C)C)[nH]c2c1C(=O)CCC2`, 18% (inactive); that for `Nc1c(C(=O)NC2CCCC2)sc2nc(-c3cccs3)ccc12`, 12.2% (inactive).
On to `O=C(Cn1ncc2c(=O)oc3ccccc3c21)NC1CC1`, for which the cytotoxicity is -0.5% (inactive).
As for `O=S(=O)(c1ccc(C2CCCCC2)cc1)N1CCN(c2ncccn2)CC1`, the cytotoxicity was 0.7% (inactive).
With `CC(C)C1CC(c2csc(N)n2)CCO1` (stereo unspecified), the cytotoxicity was 7.1% (inactive).
Consider `COc1ccc(C2C(C#N)=C(C)NC3=C2C(=O)c2ccccc23)cc1` (stereo unspecified), for which the cytotoxicity was 53.8% (active).
To `CC(/C(O)=C(\C#N)c1nc2ccccc2n1C)N1C(=O)c2ccccc2C1=O` (stereo unspecified) belongs 0.7% (inactive); to `CCCCn1c(SCC(=O)Nc2cc(C)on2)nc2ccccc2c1=O`, -8.1% (inactive); to `CCc1sc(C(=O)NC)cc1Br`, -2.9% (inactive).
The result for `CSc1nc(N2CCOCC2)c2ccccc2n1` reads 9.1% (inactive); that for `Cc1ccc(Cl)cc1N1CCN(Cc2nc3c(c(=O)[nH]c(=O)n3C)n2Cc2ccccc2F)CC1`, 117% (active).
